Data: PubChem BioAssay (NCI)
Compounds without any hit were thinned out: in the full panel of roughly 79,000, 15% have a hit. Active and inactive are the calls of the source. No stated cut-off is given here; in the data, active means growth inhibition above about 70%; inactive means the rest.

test: NCI Yeast Anticancer Drug Screen. Data for the rad18 strain (AID 177); details: S. cerevisiae rad18 mutant growth inhibition; at 1.2 µM; stronger effect = higher value
Summary of the method: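 DNA-repair-defective yeast; compound treatment; growth inhibition scored against vehicle.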

Structure (SMILES)	growth inhibition
CN(C)c1ccc(C2CC(C)(O)Oc3cc4c(cc32)OCO4)cc1 (stereo unspecified)	24% (inactive)
O=P(NC1CCCCC1)(OCc1ccccc1)OCc1ccccc1	-1% (inactive)
COc1oc(C(=O)NC2CCCCC2)c(-c2ccc(Cl)cc2)c1S(=O)(=O)c1ccccc1	-6% (inactive)
C[Si](C)(C)/C=C/CCNC(C#N)c1ccccc1 (stereo unspecified)	-33% (inactive)
CCOc1ccc(NC(=O)C2=C(C)NC(C)=C(C(=O)Nc3ccc(OCC)cc3)C2c2cccc([N+](=O)[O-])c2)cc1	-4% (inactive)
CN(C)CCOC1(Cc2ccc(F)cc2)CCC(C(C)(C)C)CC1 (stereo unspecified)	-9% (inactive)
CC1(C)CC(=O)C(/C=N/c2nc(-c3ccccc3)cs2)=C(O)C1	6% (inactive)
CC(=O)Nc1ccc2c(c1)Cc1cc(N=C3C=CC(=O)O3)ccc1-2	12% (inactive)
O=C1C=C(Cl)C(=O)C(c2ccc(Cl)cc2)=C1	16% (inactive)
CNCCCNc1c2ccccc2nc2cccc([N+](=O)[O-])c12	92% (active)
CCCCCCCCCCCC(O)S(=O)(=O)O (stereo unspecified)	1% (inactive)
CC(C)OC(=O)c1ccc(CCc2cc(O)c(Br)cc2O)cc1	20% (inactive)
CCc1cc(O)c(Cl)c(C)c1Cl	-14% (inactive)
C(=Nc1ccc(-c2cc(-c3ccccc3)nc3ccc4ccccc4c23)cc1)c1ccccc1	30% (inactive)
CSc1nc(C)c(CCOC(C)=O)c(N=P(c2ccccc2)(c2ccccc2)c2ccccc2)n1	16% (inactive)
CS(=O)(=O)SCc1ccc([N+](=O)[O-])cc1	7% (inactive)
COC1=C(OC)C(=O)C(Sc2ccc3ccccc3c2)=CC1=O	-36% (inactive)
COc1nc2c(c(=O)n1C)N=C(c1ccccc1)[C@H](C(CC(=O)c1ccccc1)c1ccccc1)C(c1ccccc1)N2 (stereo partly specified)	37% (inactive)
Cc1cc(-c2cc(C)c(O)c(C(C)(C)C)c2)cc(C(C)(C)C)c1O	-42% (inactive)

Structure (SMILES)	growth inhibition
Nc1cc(N)c(N=Nc2cccc3c(S(=O)(=O)O)cccc23)cc1N=Nc1cc([N+](=O)[O-])ccc1O	-13% (inactive)
Nc1ccc(F)cc1S	-28% (inactive)
COc1cc(C2SCC(=O)N2c2ccc(-c3ccc(-n4c(-c5ccccc5)nc5ccccc5c4=O)cc3)cc2)ccc1O (stereo unspecified)	-3% (inactive)
Nc1ncnc2c1ncn2C1OC(CO)CC1O (stereo unspecified)	4% (inactive)
COc1cc(CSc2ccc(O)cc2)cc(O)c1O	-2% (inactive)
CCOC(=O)C1N=[N+](c2ccccc2)C(=O)/C1=C\n1c(=S)[nH]c2ccc([N+](=O)[O-])cc21 (stereo unspecified)	-2% (inactive)
CNC(=O)OCc1c(COC(=O)NC)c2n(c1C)-c1ccc(OC)cc1CCC2	-45% (inactive)
O=C(NNc1ccccc1)c1ccc(Cl)c(Cl)c1	2% (inactive)
Cc1ccc(CC2(OCCN(C)C)CCC(C(C)(C)C)CC2)cc1 (stereo unspecified)	3% (inactive)
C[C@]12CC[C@H](O)CC1=CC[C@@H]1C2CC[C@]2(C)C(=O)NC(=O)CC12 (stereo partly specified)	-27% (inactive)
CCCC/C=C/C(C)(C(=O)OCC)C(=O)OCC	-4% (inactive)
CCc1c(Cl)c(C)cc(O)c1Cl	-20% (inactive)
O=C(/C=C(/c1ccccc1)N1CCCCC1)c1ccccc1	-2% (inactive)
CCCC(=O)Oc1ccc(/C=N/NC(N)=S)nc1	-7% (inactive)
CCc1nc2ccc(NCCN(C)C)c3c(=O)c4ccccc4n1c23	30% (inactive)
Cc1sc2ccc3ccccc3c2[n+]1C	0% (inactive)
COc1c(O)c(C=O)c(Br)c(C=O)c1O	0% (inactive)
Cc1ccc(Cl)cc1NC(=O)OCCN(C)C(=O)Nc1cc(Cl)ccc1C	-27% (inactive)
Cc1nc2ccccc2nc1NNc1ccccc1	-3% (inactive)

same assay, conditions: S. cerevisiae rad18 mutant growth inhibition; at 3.7 µM; stronger effect = higher value

Structure (SMILES)	growth inhibition
CN(C)c1ccc(C2CC(C)(O)Oc3cc4c(cc32)OCO4)cc1 (stereo unspecified)	57% (inactive)
O=P(NC1CCCCC1)(OCc1ccccc1)OCc1ccccc1	3% (inactive)
COc1oc(C(=O)NC2CCCCC2)c(-c2ccc(Cl)cc2)c1S(=O)(=O)c1ccccc1	-1% (inactive)
C[Si](C)(C)/C=C/CCNC(C#N)c1ccccc1 (stereo unspecified)	-42% (inactive)
CCOc1ccc(NC(=O)C2=C(C)NC(C)=C(C(=O)Nc3ccc(OCC)cc3)C2c2cccc([N+](=O)[O-])c2)cc1	-3% (inactive)
CN(C)CCOC1(Cc2ccc(F)cc2)CCC(C(C)(C)C)CC1 (stereo unspecified)	-23% (inactive)
CC1(C)CC(=O)C(/C=N/c2nc(-c3ccccc3)cs2)=C(O)C1	22% (inactive)
CC(=O)Nc1ccc2c(c1)Cc1cc(N=C3C=CC(=O)O3)ccc1-2	31% (inactive)
O=C1C=C(Cl)C(=O)C(c2ccc(Cl)cc2)=C1	-4% (inactive)
CNCCCNc1c2ccccc2nc2cccc([N+](=O)[O-])c12	95% (active)
CCCCCCCCCCCC(O)S(=O)(=O)O (stereo unspecified)	1% (inactive)
CC(C)OC(=O)c1ccc(CCc2cc(O)c(Br)cc2O)cc1	24% (inactive)
CCc1cc(O)c(Cl)c(C)c1Cl	-30% (inactive)
C(=Nc1ccc(-c2cc(-c3ccccc3)nc3ccc4ccccc4c23)cc1)c1ccccc1	32% (inactive)
CSc1nc(C)c(CCOC(C)=O)c(N=P(c2ccccc2)(c2ccccc2)c2ccccc2)n1	12% (inactive)
CS(=O)(=O)SCc1ccc([N+](=O)[O-])cc1	29% (inactive)
COC1=C(OC)C(=O)C(Sc2ccc3ccccc3c2)=CC1=O	-25% (inactive)
COc1nc2c(c(=O)n1C)N=C(c1ccccc1)[C@H](C(CC(=O)c1ccccc1)c1ccccc1)C(c1ccccc1)N2 (stereo partly specified)	47% (inactive)
Cc1cc(-c2cc(C)c(O)c(C(C)(C)C)c2)cc(C(C)(C)C)c1O	-36% (inactive)

Structure (SMILES)	growth inhibition
Nc1cc(N)c(N=Nc2cccc3c(S(=O)(=O)O)cccc23)cc1N=Nc1cc([N+](=O)[O-])ccc1O	-28% (inactive)
Nc1ccc(F)cc1S	-30% (inactive)
COc1cc(C2SCC(=O)N2c2ccc(-c3ccc(-n4c(-c5ccccc5)nc5ccccc5c4=O)cc3)cc2)ccc1O (stereo unspecified)	-1% (inactive)
Nc1ncnc2c1ncn2C1OC(CO)CC1O (stereo unspecified)	4% (inactive)
COc1cc(CSc2ccc(O)cc2)cc(O)c1O	1% (inactive)
CCOC(=O)C1N=[N+](c2ccccc2)C(=O)/C1=C\n1c(=S)[nH]c2ccc([N+](=O)[O-])cc21 (stereo unspecified)	1% (inactive)
CNC(=O)OCc1c(COC(=O)NC)c2n(c1C)-c1ccc(OC)cc1CCC2	-43% (inactive)
O=C(NNc1ccccc1)c1ccc(Cl)c(Cl)c1	4% (inactive)
Cc1ccc(CC2(OCCN(C)C)CCC(C(C)(C)C)CC2)cc1 (stereo unspecified)	-14% (inactive)
C[C@]12CC[C@H](O)CC1=CC[C@@H]1C2CC[C@]2(C)C(=O)NC(=O)CC12 (stereo partly specified)	-29% (inactive)
CCCC/C=C/C(C)(C(=O)OCC)C(=O)OCC	1% (inactive)
CCc1c(Cl)c(C)cc(O)c1Cl	6% (inactive)
O=C(/C=C(/c1ccccc1)N1CCCCC1)c1ccccc1	1% (inactive)
CCCC(=O)Oc1ccc(/C=N/NC(N)=S)nc1	2% (inactive)
CCc1nc2ccc(NCCN(C)C)c3c(=O)c4ccccc4n1c23	42% (inactive)
Cc1sc2ccc3ccccc3c2[n+]1C	4% (inactive)
COc1c(O)c(C=O)c(Br)c(C=O)c1O	-1% (inactive)
Cc1ccc(Cl)cc1NC(=O)OCCN(C)C(=O)Nc1cc(Cl)ccc1C	-35% (inactive)
Cc1nc2ccccc2nc1NNc1ccccc1	-2% (inactive)
